# Assay results taken from PubChem BioAssay (NCI).
# The panel holds about 79,000 compounds, 15% with a hit somewhere; the sample as a whole holds those more often. Unmarked numbers belong to inactive results. Active and inactive are the calls of the source. Rule as the data show it: active = growth inhibition above about 70%; inactive = the rest.
# Columns and labels:
# [1] = NCI Yeast Anticancer Drug Screen. Data for the rad52 strain (AID 147);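 also: 0% = growth of vehicle-treated control cultures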; conditions: S. cerevisiae rad52 mutant growth inhibition, active compounds read high
# How it was run: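 Screen used a yeast mutant impaired in DNA repair. After compound exposure, growth was measured. Values reflect inhibition compared with vehicle-treated cells.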
# [2] = NCI Yeast Anticancer Drug Screen. Data for the wt1 strain (AID 149);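 also: 0% = growth of vehicle-treated wt1 cultures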; conditions: S. cerevisiae wt1 strain (SPY 50644) growth inhibition, active compounds read high
# How it was run: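 wt1 strain grown with compound or vehicle; inhibition taken from the growth difference.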
# [3] = NCI Yeast Anticancer Drug Screen. Data for the rad50EPP+ strain (AID 151);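 also: 0% = growth of vehicle-treated control cultures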; conditions: S. cerevisiae rad50 mutant strain, active compounds read high
# How it was run: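 Exposing the rad50EPP+ strain to each compound, growth was compared with vehicle-only cultures to give inhibition.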
# [4] = NCI Yeast Anticancer Drug Screen. Data for the mgt1 strain (AID 153); conditions: S. cerevisiae mgt1 mutant growth inhibition, active compounds read high
# How it was run: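 Genetically defined yeast (mgt1) treated with compound; inhibition of growth expressed against vehicle-treated controls.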
# [5] = NCI Yeast Anticancer Drug Screen. Data for the rad50 strain (AID 155);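 also: 0% = growth of vehicle-only cultures of the same strain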; conditions: S. cerevisiae rad50 strain growth inhibition, active compounds read high
# How it was run: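 DNA repair mutant yeast, compound exposure, growth read-out; inhibition is taken relative to vehicle.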
# [6] = NCI Yeast Anticancer Drug Screen. Data for the mec2-1 strain (AID 157); conditions: S. cerevisiae mec2-1 strain, active compounds read high
# How it was run: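 Readout is yeast growth inhibition, normalised to vehicle-treated controls, in the mec2-1 strain exposed to compound.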
# [7] = NCI Yeast Anticancer Drug Screen. Data for the rad14 strain (AID 159);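 also: 0% = growth of vehicle-treated control cultures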; conditions: S. cerevisiae rad14 strain growth inhibition, active compounds read high
# How it was run: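 DNA repair-defective yeast, compound-exposed; % growth inhibition derived by comparison with vehicle-treated controls.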
# [8] = NCI Yeast Anticancer Drug Screen. Data for the sgs1 mgt1 strain (AID 161);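 also: 0% = growth of cultures given vehicle only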; conditions: S. cerevisiae sgs1 mgt1 strain, active compounds read high
# How it was run: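 Growth of a repair-deficient yeast mutant was monitored after compound treatment and expressed as inhibition relative to vehicle-treated cultures.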
# [9] = NCI Yeast Anticancer Drug Screen. Data for the CLN2oe strain (AID 163);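 also: 0% = growth of vehicle-only control cultures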; conditions: S. cerevisiae CLN2oe strain, active compounds read high
# How it was run: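 Values reflect how much compound exposure reduced yeast growth, referenced to vehicle-exposed cells. Assay organism is a strain with a defined genetic change affecting cell-cycle control.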
# [10] = NCI Yeast Anticancer Drug Screen. Data for the cln2 rad14 strain (AID 165);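 also: 0% = growth equal to vehicle treated cultures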; conditions: S. cerevisiae cln2 rad14 strain, active compounds read high
# How it was run: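 Relative to vehicle controls, growth inhibition of compound-treated cln2 rad14 yeast was recorded.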
# [11] = NCI Yeast Anticancer Drug Screen. Data for the bub3 strain (AID 167); conditions: S. cerevisiae bub3 mutant strain, active compounds read high
# How it was run: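 In this screen, a yeast mutant lacking normal mitotic checkpoint function is challenged with compound. Relative growth versus vehicle gives the inhibition value.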
# [12] = NCI Yeast Anticancer Drug Screen. Data for the wt2 strain (AID 169);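 also: 0% = growth of vehicle-treated yeast cultures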; conditions: S. cerevisiae wt2 strain growth inhibition, active compounds read high
# How it was run: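 Values express reduction in yeast growth under compound treatment, referenced to vehicle-treated cells.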
# [13] = NCI Yeast Anticancer Drug Screen. Data for the mlh1 strain (AID 171);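 also: 0% = growth of vehicle-treated control cultures of the same strain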; conditions: S. cerevisiae mlh1 strain growth inhibition, active compounds read high
# How it was run: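 Steps: expose the defined-mutant yeast strain to compound; expose a parallel culture to vehicle; measure growth; express compound effect as inhibition relative to the vehicle culture.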
# [14] = NCI Yeast Anticancer Drug Screen. Data for the sgs1 strain (AID 173);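 also: 0% = growth of vehicle-only control cultures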; conditions: S. cerevisiae sgs1 mutant, active compounds read high
# How it was run: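 Treat defined-mutant yeast with compound; measure growth; calculate inhibition relative to vehicle-treated cells.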
# [15] = NCI Yeast Anticancer Drug Screen. Data for the mlh1 rad18 strain (AID 175); conditions: S. cerevisiae mlh1 rad18 strain growth inhibition, active compounds read high
# How it was run: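 Test agents were incubated with a yeast strain of defined genotype (DNA damage repair defect). Inhibition of growth was derived by comparison with vehicle-exposed cultures.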
# [16] = NCI Yeast Anticancer Drug Screen. Data for the rad18 strain (AID 177); conditions: S. cerevisiae rad18 mutant growth inhibition, active compounds read high
# How it was run: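 A genetically defined yeast mutant impaired in DNA damage repair was treated with test compounds, then its growth was measured against cultures receiving vehicle alone.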
# [17] = at 5.0 µM (retest, dose inferred, filed as 0.5)
# [18] = at 50.0 µM (retest, dose inferred, filed as 5.0)
smiles,measurement,setting,value
Cc1ccccc1N=Cc1cc(Cl)ccc1O,growth inhibition,[1]; at 1.2 µM,-11%
same,growth inhibition,[1]; at 3.7 µM,-3%
same,growth inhibition,[1]; at 11.0 µM,4%
same,growth inhibition,[1]; at 33.0 µM,21%
same,growth inhibition,[1]; at 100.0 µM,96% (active)
same,growth inhibition,[2]; at 1.2 µM,-4%
same,growth inhibition,[2]; at 3.7 µM,-5%
same,growth inhibition,[2]; at 11.0 µM,-7%
same,growth inhibition,[2]; at 33.0 µM,7%
same,growth inhibition,[2]; at 100.0 µM,75% (active)
same,growth inhibition,[3]; at 1.2 µM,3%
same,growth inhibition,[3]; at 3.7 µM,18%
same,growth inhibition,[3]; at 11.0 µM,35%
same,growth inhibition,[3]; at 33.0 µM,58%
same,growth inhibition,[3]; at 100.0 µM,85% (active)
same,growth inhibition,[4]; at 1.2 µM,-1%
same,growth inhibition,[4]; at 3.7 µM,-4%
same,growth inhibition,[4]; at 11.0 µM,-2%
same,growth inhibition,[4]; at 33.0 µM,14%
same,growth inhibition,[4]; at 100.0 µM,89% (active)
same,growth inhibition,[5]; at 1.2 µM,-5%
same,growth inhibition,[5]; at 3.7 µM,-1%
same,growth inhibition,[5]; [17],-74%
same,growth inhibition,[5]; at 11.0 µM,10%
same,growth inhibition,[5]; at 33.0 µM,44%
same,growth inhibition,[5]; [18],66%
same,growth inhibition,[5]; at 50.0 µM,51.3%
same,growth inhibition,[5]; at 100.0 µM,98% (active)
same,growth inhibition,[6]; at 1.2 µM,1%
same,growth inhibition,[6]; at 3.7 µM,-1%
same,growth inhibition,[6]; [17],-7%
same,growth inhibition,[6]; at 11.0 µM,1%
same,growth inhibition,[6]; at 33.0 µM,2%
same,growth inhibition,[6]; [18],16%
same,growth inhibition,[6]; at 50.0 µM,35.7%
same,growth inhibition,[6]; at 100.0 µM,53%
same,growth inhibition,[7]; at 1.2 µM,-2%
same,growth inhibition,[7]; at 3.7 µM,1%
same,growth inhibition,[7]; at 11.0 µM,11%
same,growth inhibition,[7]; at 33.0 µM,44%
same,growth inhibition,[7]; at 100.0 µM,98% (active)
same,growth inhibition,[8]; [17],-13%
same,growth inhibition,[8]; [18],44%
same,growth inhibition,[8]; at 50.0 µM,26.5%
same,growth inhibition,[9]; at 1.2 µM,2%
same,growth inhibition,[9]; at 3.7 µM,3%
same,growth inhibition,[9]; at 11.0 µM,8%
same,growth inhibition,[9]; at 33.0 µM,12%
same,growth inhibition,[9]; at 100.0 µM,60%
same,growth inhibition,[10]; [17],-32%
same,growth inhibition,[10]; [18],-16%
same,growth inhibition,[10]; at 50.0 µM,-13.1%
same,growth inhibition,[11]; at 1.2 µM,-6%
same,growth inhibition,[11]; at 3.7 µM,-4%
same,growth inhibition,[11]; [17],-68%
same,growth inhibition,[11]; at 11.0 µM,-1%
same,growth inhibition,[11]; at 33.0 µM,16%
same,growth inhibition,[11]; [18],-4%
same,growth inhibition,[11]; at 50.0 µM,42%
same,growth inhibition,[11]; at 100.0 µM,90% (active)
same,growth inhibition,[12]; at 1.2 µM,-1%
same,growth inhibition,[12]; at 3.7 µM,0%
same,growth inhibition,[12]; at 11.0 µM,-1%
same,growth inhibition,[12]; at 33.0 µM,2%
same,growth inhibition,[12]; at 100.0 µM,73% (active)
same,growth inhibition,[13]; at 1.2 µM,7%
same,growth inhibition,[13]; at 3.7 µM,-5%
same,growth inhibition,[13]; at 11.0 µM,0%
same,growth inhibition,[13]; at 33.0 µM,22%
same,growth inhibition,[13]; at 100.0 µM,87% (active)
same,growth inhibition,[14]; at 1.2 µM,-2%
same,growth inhibition,[14]; at 3.7 µM,-3%
same,growth inhibition,[14]; at 11.0 µM,4%
same,growth inhibition,[14]; at 33.0 µM,20%
same,growth inhibition,[14]; at 100.0 µM,92% (active)
same,growth inhibition,[15]; [17],-73%
same,growth inhibition,[15]; [18],18%
same,growth inhibition,[15]; at 50.0 µM,67%
same,growth inhibition,[16]; at 1.2 µM,-6%
same,growth inhibition,[16]; at 3.7 µM,2%
same,growth inhibition,[16]; at 11.0 µM,9%
same,growth inhibition,[16]; at 33.0 µM,23%
same,growth inhibition,[16]; at 100.0 µM,92% (active)
COc1cc([C@@H]2c3cc4c(cc3[C@H](OC3OC5COC(C(C)C)OC5C(O)C3O)C3COC(=O)[C@@H]32)OCO4)cc(OC)c1O (stereo partly specified),growth inhibition,[1]; at 1.2 µM,-10%
same,growth inhibition,[1]; at 3.7 µM,-17%
same,growth inhibition,[1]; at 11.0 µM,-26%
same,growth inhibition,[1]; at 33.0 µM,35%
same,growth inhibition,[1]; at 100.0 µM,78% (active)
same,growth inhibition,[2]; at 1.2 µM,-25%
same,growth inhibition,[2]; at 3.7 µM,-31%
same,growth inhibition,[2]; at 11.0 µM,12%
same,growth inhibition,[2]; at 33.0 µM,-18%
same,growth inhibition,[2]; at 100.0 µM,9%
same,growth inhibition,[3]; at 1.2 µM,-15%
same,growth inhibition,[3]; at 3.7 µM,-19%
same,growth inhibition,[3]; at 11.0 µM,-46%
same,growth inhibition,[3]; at 33.0 µM,-41%
same,growth inhibition,[3]; at 100.0 µM,-37%
same,growth inhibition,[4]; at 1.2 µM,-31%
same,growth inhibition,[4]; at 3.7 µM,-8%
same,growth inhibition,[4]; at 11.0 µM,-32%
same,growth inhibition,[4]; at 33.0 µM,-29%
same,growth inhibition,[4]; at 100.0 µM,22%
same,growth inhibition,[5]; at 1.2 µM,-22%
same,growth inhibition,[5]; at 3.7 µM,-32%
same,growth inhibition,[5]; [17],18%
same,growth inhibition,[5]; at 11.0 µM,-11%
same,growth inhibition,[5]; at 33.0 µM,42%
same,growth inhibition,[5]; [18],96% (active)
same,growth inhibition,[5]; at 50.0 µM,1.85%
same,growth inhibition,[5]; at 100.0 µM,82% (active)
same,growth inhibition,[6]; at 1.2 µM,4%
same,growth inhibition,[6]; at 3.7 µM,1%
same,growth inhibition,[6]; [17],9%
same,growth inhibition,[6]; at 11.0 µM,-17%
same,growth inhibition,[6]; at 33.0 µM,-5%
same,growth inhibition,[6]; [18],47%
same,growth inhibition,[6]; at 50.0 µM,22.4%
same,growth inhibition,[6]; at 100.0 µM,34%
same,growth inhibition,[7]; at 1.2 µM,-14%
same,growth inhibition,[7]; at 3.7 µM,-27%
same,growth inhibition,[7]; at 11.0 µM,-11%
same,growth inhibition,[7]; at 33.0 µM,-22%
same,growth inhibition,[7]; at 100.0 µM,8%
same,growth inhibition,[8]; [17],-1%
same,growth inhibition,[8]; [18],32%
same,growth inhibition,[8]; at 50.0 µM,28.6%
same,growth inhibition,[9]; at 1.2 µM,-3%
same,growth inhibition,[9]; at 3.7 µM,3%
same,growth inhibition,[9]; at 11.0 µM,3%
same,growth inhibition,[9]; at 33.0 µM,-22%
same,growth inhibition,[9]; at 100.0 µM,7%
same,growth inhibition,[10]; [17],10%
same,growth inhibition,[10]; [18],9%
same,growth inhibition,[10]; at 50.0 µM,13.6%
same,growth inhibition,[11]; at 1.2 µM,-66%
same,growth inhibition,[11]; at 3.7 µM,-39%
same,growth inhibition,[11]; [17],10%
same,growth inhibition,[11]; at 11.0 µM,-50%
same,growth inhibition,[11]; at 33.0 µM,-63%
same,growth inhibition,[11]; [18],21%
same,growth inhibition,[11]; at 50.0 µM,8.5%
same,growth inhibition,[11]; at 100.0 µM,-2%
same,growth inhibition,[12]; at 1.2 µM,-58%
same,growth inhibition,[12]; at 3.7 µM,-40%
same,growth inhibition,[12]; at 11.0 µM,-45%
same,growth inhibition,[12]; at 33.0 µM,-19%
same,growth inhibition,[12]; at 100.0 µM,83% (active)
same,growth inhibition,[13]; at 1.2 µM,-31%
same,growth inhibition,[13]; at 3.7 µM,-8%
same,growth inhibition,[13]; at 11.0 µM,-32%
same,growth inhibition,[13]; at 33.0 µM,-29%
same,growth inhibition,[13]; at 100.0 µM,22%
same,growth inhibition,[14]; at 1.2 µM,-6%
same,growth inhibition,[14]; at 3.7 µM,-9%
same,growth inhibition,[14]; at 11.0 µM,1%
same,growth inhibition,[14]; at 33.0 µM,-5%
same,growth inhibition,[14]; at 100.0 µM,45%
same,growth inhibition,[15]; [17],18%
same,growth inhibition,[15]; [18],44%
same,growth inhibition,[15]; at 50.0 µM,-64.6%
same,growth inhibition,[16]; at 1.2 µM,6%
same,growth inhibition,[16]; at 3.7 µM,-5%
same,growth inhibition,[16]; at 11.0 µM,2%
same,growth inhibition,[16]; at 33.0 µM,-21%
same,growth inhibition,[16]; at 100.0 µM,41%
